# What was measured:
# Test in all cases: DAPPL (digital affinity profiling via proximity ligation, sequencing); 10 mM Tris-HCl pH 7.5, 50 mM NaCl, 1 mM DTT, 4% glycerol, room temperature, 30 min; GST-TFs on glutathione beads, 16-mer random dsDNA library, 0.1% formaldehyde crosslink after washing; high values mean tight binding
# Settings in all cases: protein: recombinant; tags: N-terminal GST; dsDNA, one strand shown
# [1] = molecular target: T1, ERF (Homo sapiens, UniProt P50548 1-548)
# T1 sequence: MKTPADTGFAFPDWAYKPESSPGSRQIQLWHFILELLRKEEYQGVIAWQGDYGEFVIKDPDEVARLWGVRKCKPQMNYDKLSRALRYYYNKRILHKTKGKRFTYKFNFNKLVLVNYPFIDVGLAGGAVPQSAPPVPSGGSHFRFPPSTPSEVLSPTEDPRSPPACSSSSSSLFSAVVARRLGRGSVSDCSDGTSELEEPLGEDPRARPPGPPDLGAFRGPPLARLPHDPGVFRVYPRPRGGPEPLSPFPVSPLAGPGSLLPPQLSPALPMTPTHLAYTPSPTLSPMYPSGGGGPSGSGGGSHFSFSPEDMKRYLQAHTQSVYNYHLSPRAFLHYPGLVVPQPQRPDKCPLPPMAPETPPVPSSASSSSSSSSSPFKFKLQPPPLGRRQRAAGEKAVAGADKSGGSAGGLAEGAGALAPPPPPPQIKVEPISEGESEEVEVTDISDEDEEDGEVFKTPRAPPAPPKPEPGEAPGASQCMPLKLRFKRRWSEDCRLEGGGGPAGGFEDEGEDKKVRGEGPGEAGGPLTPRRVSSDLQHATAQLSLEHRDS
# Outline: (§1)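 Binding signal is defined as a hexamer's read frequency for one factor over its frequency for the tag-only sample. To obtain reads, GST-fused human transcription factors were expressed in yeast, captured on glutathione beads, barcoded with DNA and pooled with that sample. Pools met 200 nmole of a 16-mer random double-stranded DNA library in Tris/NaCl/DTT/glycerol buffer for 30 min at room temperature before washing, 0.1% formaldehyde crosslinking, proximity ligation (BsaI/T4 ligase, 1 h, 37 °C), PCR and Illumina NextSeq500 sequencing.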
# [2] = molecular target: T2, ETV3L (Homo sapiens, UniProt Q6ZN32 1-361)
# T2 sequence: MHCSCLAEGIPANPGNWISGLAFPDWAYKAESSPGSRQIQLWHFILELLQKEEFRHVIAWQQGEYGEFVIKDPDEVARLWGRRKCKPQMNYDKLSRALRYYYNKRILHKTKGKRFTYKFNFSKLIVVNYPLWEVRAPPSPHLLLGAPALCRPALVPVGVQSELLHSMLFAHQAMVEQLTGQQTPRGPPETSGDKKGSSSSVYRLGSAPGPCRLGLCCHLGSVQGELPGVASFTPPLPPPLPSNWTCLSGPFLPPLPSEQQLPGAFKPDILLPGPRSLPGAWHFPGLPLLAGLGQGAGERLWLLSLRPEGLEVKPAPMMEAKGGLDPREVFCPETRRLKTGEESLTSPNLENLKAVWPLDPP
# Outline: as §1
# [3] = molecular target: T3, ETS2 (Homo sapiens, UniProt P15036 1-469)
# T3 sequence: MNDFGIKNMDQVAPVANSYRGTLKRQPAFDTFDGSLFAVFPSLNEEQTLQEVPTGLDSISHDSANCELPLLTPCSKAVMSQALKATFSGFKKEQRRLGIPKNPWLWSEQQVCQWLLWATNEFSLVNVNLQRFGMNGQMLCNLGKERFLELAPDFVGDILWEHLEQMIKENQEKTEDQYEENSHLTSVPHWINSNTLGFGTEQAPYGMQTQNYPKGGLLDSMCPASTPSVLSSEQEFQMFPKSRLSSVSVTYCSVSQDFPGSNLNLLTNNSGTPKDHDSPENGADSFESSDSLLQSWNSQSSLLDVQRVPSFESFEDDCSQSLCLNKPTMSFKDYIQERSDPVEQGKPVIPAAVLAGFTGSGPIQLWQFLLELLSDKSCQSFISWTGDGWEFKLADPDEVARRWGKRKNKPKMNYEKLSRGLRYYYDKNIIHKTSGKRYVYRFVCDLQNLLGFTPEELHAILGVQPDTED
# Outline: as §1
# [4] = molecular target: T4, SPDEF (Homo sapiens, UniProt O95238 1-335)
# T4 sequence: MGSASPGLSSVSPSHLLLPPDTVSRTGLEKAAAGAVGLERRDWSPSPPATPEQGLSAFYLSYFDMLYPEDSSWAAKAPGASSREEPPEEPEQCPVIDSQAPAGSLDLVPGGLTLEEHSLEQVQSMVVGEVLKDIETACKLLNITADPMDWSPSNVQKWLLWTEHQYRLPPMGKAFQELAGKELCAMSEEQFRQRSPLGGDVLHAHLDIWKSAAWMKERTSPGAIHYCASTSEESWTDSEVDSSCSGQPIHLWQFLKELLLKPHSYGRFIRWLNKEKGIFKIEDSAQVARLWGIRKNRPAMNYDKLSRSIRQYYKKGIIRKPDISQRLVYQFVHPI
# Outline: as §1
# [5] = molecular target: T5, ELF5 (Homo sapiens, UniProt Q9UKW6-2 1-255)
# T5 sequence: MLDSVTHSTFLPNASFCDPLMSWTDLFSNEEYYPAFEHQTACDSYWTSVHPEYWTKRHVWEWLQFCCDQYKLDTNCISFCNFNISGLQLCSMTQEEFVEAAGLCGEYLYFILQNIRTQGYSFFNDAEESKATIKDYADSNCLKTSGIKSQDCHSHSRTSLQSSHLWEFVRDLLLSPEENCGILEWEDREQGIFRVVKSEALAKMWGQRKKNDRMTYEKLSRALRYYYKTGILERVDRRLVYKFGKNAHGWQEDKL
# Outline: as §1
# [6] = molecular target: T6, ETV3 (Homo sapiens, UniProt P41162-2 1-143)
# T6 sequence: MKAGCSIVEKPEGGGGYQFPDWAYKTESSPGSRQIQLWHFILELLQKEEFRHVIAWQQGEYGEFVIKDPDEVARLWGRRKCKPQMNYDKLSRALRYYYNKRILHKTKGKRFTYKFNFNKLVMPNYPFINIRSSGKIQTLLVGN
# Outline: as §1
# [7] = molecular target: ETV6 (Homo sapiens, UniProt P41212 1-452)
# Chain of ETV6 (P41212 whole entry): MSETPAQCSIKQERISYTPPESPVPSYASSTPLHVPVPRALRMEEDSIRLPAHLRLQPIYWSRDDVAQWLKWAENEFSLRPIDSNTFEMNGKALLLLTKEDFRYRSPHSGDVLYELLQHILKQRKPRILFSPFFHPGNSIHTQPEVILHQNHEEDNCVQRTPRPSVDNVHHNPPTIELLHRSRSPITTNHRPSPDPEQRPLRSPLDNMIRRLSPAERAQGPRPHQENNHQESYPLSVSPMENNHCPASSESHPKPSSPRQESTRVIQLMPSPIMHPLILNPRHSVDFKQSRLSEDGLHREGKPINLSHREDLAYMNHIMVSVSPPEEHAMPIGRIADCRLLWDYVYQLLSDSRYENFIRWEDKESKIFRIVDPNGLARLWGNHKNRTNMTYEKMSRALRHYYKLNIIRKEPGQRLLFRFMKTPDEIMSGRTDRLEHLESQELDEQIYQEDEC
# Outline: as §1
Sequence,binding signal [1],binding signal [2],binding signal [3],binding signal [4],binding signal [5],binding signal [6],binding signal [7]
CTCCAG,"1.2 fold enrichment (6-mer frequency, TF over GST control)","1.2 fold enrichment (6-mer frequency, TF over GST control)","1.19 fold enrichment (6-mer frequency, TF over GST control)","1.16 fold enrichment (6-mer frequency, TF over GST control)","1.15 fold enrichment (6-mer frequency, TF over GST control)","1.23 fold enrichment (6-mer frequency, TF over GST control)",–
GATCCC,"1.3 fold enrichment (6-mer frequency, TF over GST control)","1.2 fold enrichment (6-mer frequency, TF over GST control)","1.11 fold enrichment (6-mer frequency, TF over GST control)","1.27 fold enrichment (6-mer frequency, TF over GST control)","1.1 fold enrichment (6-mer frequency, TF over GST control)","1.11 fold enrichment (6-mer frequency, TF over GST control)","1.12 fold enrichment (6-mer frequency, TF over GST control)"
CCACAA,"1.24 fold enrichment (6-mer frequency, TF over GST control)","1.26 fold enrichment (6-mer frequency, TF over GST control)","1.23 fold enrichment (6-mer frequency, TF over GST control)","1.14 fold enrichment (6-mer frequency, TF over GST control)","1.18 fold enrichment (6-mer frequency, TF over GST control)","1.12 fold enrichment (6-mer frequency, TF over GST control)","1.18 fold enrichment (6-mer frequency, TF over GST control)"
CTGTGC,"1.12 fold enrichment (6-mer frequency, TF over GST control)","1.13 fold enrichment (6-mer frequency, TF over GST control)","1.18 fold enrichment (6-mer frequency, TF over GST control)","1.12 fold enrichment (6-mer frequency, TF over GST control)","1 fold enrichment (6-mer frequency, TF over GST control)","1.19 fold enrichment (6-mer frequency, TF over GST control)","1.22 fold enrichment (6-mer frequency, TF over GST control)"
GATACG,"1.12 fold enrichment (6-mer frequency, TF over GST control)","1.1 fold enrichment (6-mer frequency, TF over GST control)","1.11 fold enrichment (6-mer frequency, TF over GST control)","1.35 fold enrichment (6-mer frequency, TF over GST control)","1.1 fold enrichment (6-mer frequency, TF over GST control)","1.12 fold enrichment (6-mer frequency, TF over GST control)","1.09 fold enrichment (6-mer frequency, TF over GST control)"
CACAAT,"1.18 fold enrichment (6-mer frequency, TF over GST control)","1.08 fold enrichment (6-mer frequency, TF over GST control)","1.13 fold enrichment (6-mer frequency, TF over GST control)","1.07 fold enrichment (6-mer frequency, TF over GST control)","1.06 fold enrichment (6-mer frequency, TF over GST control)","1.12 fold enrichment (6-mer frequency, TF over GST control)","1.09 fold enrichment (6-mer frequency, TF over GST control)"
GATACT,"1.22 fold enrichment (6-mer frequency, TF over GST control)","1.22 fold enrichment (6-mer frequency, TF over GST control)","1.09 fold enrichment (6-mer frequency, TF over GST control)","1.17 fold enrichment (6-mer frequency, TF over GST control)","1.06 fold enrichment (6-mer frequency, TF over GST control)","1.06 fold enrichment (6-mer frequency, TF over GST control)","1.07 fold enrichment (6-mer frequency, TF over GST control)"
TCGCCG,"1.38 fold enrichment (6-mer frequency, TF over GST control)","1.25 fold enrichment (6-mer frequency, TF over GST control)","1.26 fold enrichment (6-mer frequency, TF over GST control)","1.01 fold enrichment (6-mer frequency, TF over GST control)","1.15 fold enrichment (6-mer frequency, TF over GST control)","1.2 fold enrichment (6-mer frequency, TF over GST control)","1.13 fold enrichment (6-mer frequency, TF over GST control)"
CCGTAA,"1.08 fold enrichment (6-mer frequency, TF over GST control)","1.12 fold enrichment (6-mer frequency, TF over GST control)","1.16 fold enrichment (6-mer frequency, TF over GST control)","1.2 fold enrichment (6-mer frequency, TF over GST control)","1.22 fold enrichment (6-mer frequency, TF over GST control)","1.12 fold enrichment (6-mer frequency, TF over GST control)","1.08 fold enrichment (6-mer frequency, TF over GST control)"
TCTACA,"1.31 fold enrichment (6-mer frequency, TF over GST control)","1.21 fold enrichment (6-mer frequency, TF over GST control)","1.29 fold enrichment (6-mer frequency, TF over GST control)","1.27 fold enrichment (6-mer frequency, TF over GST control)","1.19 fold enrichment (6-mer frequency, TF over GST control)","1.18 fold enrichment (6-mer frequency, TF over GST control)","1.19 fold enrichment (6-mer frequency, TF over GST control)"

# Source: PMC7862700, “An all-to-all approach to the identification of sequence-specific readers for epigenetic DNA modifications on cytosine”
